# Only some compounds are listed: those with a hit (about 2.9% of all), similar ones and a draw of the others.
# H9c2 protect – modulators protecting cardiomyocytes from myocardial damage. H9c2 cardiomyocytes, H2O2 injury protection, ATPLite, 2 h. protection from H2O2 cell death, % at 20 µM. 360,000 compounds, 0.63% hits. AID 588492;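 active = compounds giving at least 50% protection of heart cells from peroxide-induced death in the single-dose screen, raw or plate-pattern-corrected value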
# Rtt109 HAT inh – inhibitors of Candida albicans Rtt109/Vps75 histone acetyltransferase; Q5AAJ8; purified Rtt109/Vps75, ThioGlo CoA-SH fluorescence, 4 h; inhibition, % at 34.9 µM; 330,000 compounds, 0.16% hits;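 active = inhibition of at least 50% in every replicate; inconclusive = best replicate reaches 50% inhibition but some replicates fall short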
# Myeloid diff 2 – myeloid differentiation induction. ER-HoxA9 myeloid progenitors, lysozyme-GFP differentiation, flow cytometry. AID 624256. calls only at 10 µM. 360,000 compounds, 1% hits;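 active = normalized GFP-positive differentiation at or above the plate's own cutoff, the solvent-only control mean plus 3 SD; inconclusive = no clear call, values can overlap the other calls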;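 note: cells exposed to compound for four days before flow analysis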
# ABHD5-PLIN5 inh – blocks binding of human ABHD5 to perilipin-5. inhibition, % at 4 µM. Split G. princeps luciferase complementation, luminescence, 4 h. 360,000 compounds, 0.78% hits. AID 602281. Q00G26+Q8WTS1;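 active = inhibition above the mean inhibition across every tested compound plus 3 SD, cut at about 22% in these data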
# Target sequence (Q00G26 whole entry, looked up): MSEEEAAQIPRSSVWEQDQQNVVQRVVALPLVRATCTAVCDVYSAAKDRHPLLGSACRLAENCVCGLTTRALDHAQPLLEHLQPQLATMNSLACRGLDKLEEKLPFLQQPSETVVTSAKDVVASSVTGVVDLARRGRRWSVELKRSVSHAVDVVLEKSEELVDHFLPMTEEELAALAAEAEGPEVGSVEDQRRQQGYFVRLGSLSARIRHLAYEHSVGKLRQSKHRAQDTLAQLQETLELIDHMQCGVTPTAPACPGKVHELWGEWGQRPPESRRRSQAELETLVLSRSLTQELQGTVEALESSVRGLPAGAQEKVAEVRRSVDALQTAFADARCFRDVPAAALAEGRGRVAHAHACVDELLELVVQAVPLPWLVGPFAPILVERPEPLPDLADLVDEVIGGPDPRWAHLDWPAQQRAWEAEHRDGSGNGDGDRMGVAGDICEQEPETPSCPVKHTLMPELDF
# Target sequence (Q8WTS1 whole entry, looked up): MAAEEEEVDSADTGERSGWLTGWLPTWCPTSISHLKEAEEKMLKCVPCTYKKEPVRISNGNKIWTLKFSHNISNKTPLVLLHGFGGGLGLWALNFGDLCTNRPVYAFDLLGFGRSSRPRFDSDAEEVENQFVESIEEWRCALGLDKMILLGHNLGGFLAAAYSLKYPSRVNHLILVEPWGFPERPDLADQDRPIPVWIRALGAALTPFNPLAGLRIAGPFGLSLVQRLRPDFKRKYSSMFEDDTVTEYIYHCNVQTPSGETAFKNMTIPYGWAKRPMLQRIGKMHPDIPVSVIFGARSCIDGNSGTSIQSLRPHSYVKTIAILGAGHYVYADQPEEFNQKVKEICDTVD
# DAGLB inhibitor – blocks human DAGLB lipase activity. HEK293T DAGLB membrane lysate, EnzChek fluorogenic substrate. inhibition, % at 5.17 µM. 340,000 compounds, 0.059% hits; in the data active = inhibition above about 34%
# sPLA2-III inh – Blocks human group III sPLA2 activity | Q9NZ20 | QFRET BODIPY PC-A2 liposome hydrolysis, fluorescence | inhibition, % at 12.2 µM | 370,000 compounds, 0.56% hits;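 active = inhibition above mean plus 3 SD of compounds lying within the high and low control bounds, cut at about 19% in these data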
# ABHD5-PLIN5 conf – confirmation of human ABHD5-PLIN5 interaction inhibitors. biochemical ABHD5-PLIN5 interaction, luminescence. inhibition, % at 4 µM. shares compounds with ABHD5-PLIN5 inh. AID 651612. 2,200 compounds, 67% hits; in the data active = inhibition above about 23%
# HNF4 counter – HNF4 split-luciferase signal hit, counter-screen. shares compounds with ABHD5-PLIN5 inh. HNF4 dimerization, luminescence, biochemical. inhibition, % at 4 µM. 2,200 compounds, 77% hits. AID 651674;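 active = mean inhibition across replicate wells exceeding the computed hit threshold, cut at about 13% in these data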;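 note: light from luciferase halves that rejoin when HNF4 fusion proteins dimerize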
# Hits are given with their value; 0 = inactive; ? = inconclusive; - = no result shown; + = active, no number.
SMILES,H9c2 protect,Rtt109 HAT inh,Myeloid diff 2,ABHD5-PLIN5 inh,DAGLB inhibitor,sPLA2-III inh,ABHD5-PLIN5 conf,HNF4 counter
CCN(C(=O)c1ccc(S(=O)(=O)N2CCOCC2)cc1)C1CCS(=O)(=O)C1 (stereo unspecified),0,0,0,0,0,0,-,-
CC1(C(=O)NCc2ccc(C(F)(F)F)cc2)CCN1Cc1c(F)cccc1F (stereo unspecified),0,-,0,0,-,0,-,-
CCOc1cc2c3c(c1)C(C)=CC(C)(C)N3C(=O)C2=O,0,0,0,0,0,0,-,-
O=[N+]([O-])c1ccc(S(=O)Cc2ccccc2)c([N+](=O)[O-])c1 (stereo unspecified),0,0,?,95,0,0,100,110
CC(OC(=O)CCCNC(=O)c1ccc(Cl)cc1)C(=O)N(C)Cc1ccccc1 (stereo unspecified),0,0,0,0,0,0,-,-
CC1(S(=O)(=O)O)CC(=O)c2ccccc2C1=O (stereo unspecified),0,0,0,29,0,0,42,56
Cc1ccc(NC(=O)CCc2nnc3ccc(NCc4ccco4)nn23)nc1,0,0,?,38.8,0,0,0,24.1
NC(=O)c1ccc(NC(=O)c2cccc(Oc3ccccc3)c2)cc1,0,0,0,0,0,0,-,-
Cn1c(=O)c([N+](=O)[O-])c(-n2ccnc2)c2ccccc21,0,0,0,23,0,0,0,0
Cc1onc(-c2c(F)cccc2Cl)c1C(=O)OCc1cnc(Cl)s1,0,0,0,0,0,0,-,-
Cc1ccc(NC(=O)c2cc(-c3ccc(C)o3)nc3ccccc23)cc1,0,0,0,35,0,0,38,40
CC(=O)OCC1=C(C(=O)O)N2C(=O)C(NC(=O)CCn3nc(C(F)(F)F)c(Br)c3C3CC3)C2SC1 (stereo unspecified),0,0,0,46.5,0,0,42.0,0
Cc1ccc(C)c(S(=O)(=O)N2CCN(Cc3cc4c(cc3O)OCO4)CC2)c1,0,0,0,25,0,0,35,65
CCOC(=O)c1cc([N+](=O)[O-])cc([N+](=O)[O-])c1Sc1ncnc2nc[nH]c12,0,0,-,38,0,0,62,102
Cc1cc(C(F)(F)F)nn1Cc1ccc(C(=O)NCc2ccco2)o1,0,0,0,23,0,0,29,23
O=C(c1ccc(Br)o1)N1CCN(c2ccccn2)CC1,0,0,0,0,0,0,-,-
C[C@H](CO)N1C[C@H](C)[C@@H](CN(C)C(=O)c2ccc(N3CCN(C)CC3)cc2)OCc2cnnn2CCCC1=O,0,-,0,0,-,0,-,-
Cc1cc2c(cc1C)-c1nnnn1C(N1CCCCC1)C(=O)N2 (stereo unspecified),-,-,0,0,-,0,-,-
Cc1c(C(=O)c2no[n+]([O-])c2C(=O)c2cnn(C)c2C)cnn1C,0,?,0,29,0,0,58,74
COc1cccc(/C=C/c2[nH]c(=O)[nH]c(=O)c2[N+](=O)[O-])c1O,0,0,0,32,0,0,78,80
COC(=O)c1c(NC(=O)C(C)(C)C)csc1C,0,0,0,0,0,0,-,-
CC1(C(=O)NCc2ccc(C(F)(F)F)cc2)CCN1Cc1ccc(-c2ccccc2)o1 (stereo unspecified),0,-,0,30.7,-,0,0,25.2
CS(=O)(=O)c1ccc(C(=O)NCCN2C(=O)S/C(=C\c3cccnc3)C2=O)cc1[N+](=O)[O-],0,0,0,56,0,0,67,44
O=C(CCCc1ccccn1)c1ccc(-c2ccccc2)cc1,0,0,0,0,0,0,-,-
Cc1ccccc1NC(=O)Cc1nc(COC(=O)c2ccc(S(C)(=O)=O)c([N+](=O)[O-])c2)cs1,0,0,+,27,0,-,35,42
Cc1ccc(S(=O)(=O)Nc2cc(Cl)c(O)cc2C)cc1,0,0,0,0,0,0,-,-
Cc1cc(C)c(S(C)(=O)=O)c(=O)[nH]1,0,0,0,0,0,0,-,-
CN1CCN(c2ccccc2NC(=O)c2ccc(-c3ccc(Cl)c(Cl)c3)o2)CC1,0,0,0,0,0,0,-,-
CN(Cc1ccco1)C(=O)Cn1ncc2c([nH]c3ccccc32)c1=O,0,0,0,0,0,0,-,-

# High-throughput results as filed in PubChem BioAssay.
